This is part of a sample that, as a whole, favours compounds with a hit. Of some 83,000 tested, about 20% had one in any assay.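 In brief: 96-well plates, 48 h treatment, single concentration, percent growth endpoint.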 Values without a mark were called inactive. The source made the active and inactive calls. Rule for the calls: active = growth percent below 10; inactive = the rest.

Holding throughout (experiment): NCI-60 one-dose screen, 48 h (100 = growth as untreated, 0 = no growth, -100 = all killed)
Holding throughout (details): 10 µM unless noted

Test [1] concerns SK-MEL-2 melanoma.
The test system of test [2] is EKVX NSCLC.
For test [3], the system named is SN12C renal.
In test [4] the test system is UO-31 renal.
Test [5] has as its system TK-10 renal.
Test [6] has as its system ACHN renal.
Test [7] relates to CAKI-1 renal.
In test [8] the test system is CCRF-CEM leukemia.
In test [9] the test system is MOLT-4 leukemia.
The subject of test [10] is A498 renal.

`C=C(C)C1CCC2(C(=O)O)CCC3(C)C(CCC4C5(C)CCC(O)C(C)(C)C5CCC43C)C12` (configuration not stated): the growth was 25.4% in [1]; 48.1% in [2]; 26.8% in test [3]; 21.5% in test [4]; 12.8% in [5]; 24.2% in test [6]. Moreover, the growth in test [7] was -5.47% (active); in test [8], 3.16% (active); in test [9], 11.3%.

In the case of `Nc1n[nH]c2ccc([C@@H]3Nc4c(F)cc5[nH]ncc5c4[C@H]4C5CCC(C5)[C@@H]34)cc12` (some centres not stated), the growth in test [1] is 53.7%; in [2] it was 31.7%; in test [3], 22.6%; in [4], 28.2%; in test [5], 61%; in test [6], 22.7%. The growth in test [7] is 17.3%; in [10], -28.6% (active); in test [8] it was 18.1%; in test [9], 22.9%.

Take `COc1ccc(/C=C/C(=O)c2ccc(NC(=O)CSc3nnc(-c4ccc(Cl)cc4)n3-c3ccccc3)cc2)cc1`: the growth in [1] is 104%; in test [2], 89.4%; in [3] it was 91.2%; in test [4], 79.8%; in test [5], 113%; in test [6], 103%. Besides, the figures for the growth in test [10], in test [8] and in test [9] were 84.6%, 94.9% and 65.5%, respectively.

For `Cc1cc(NC(=O)c2ccc(N)cc2)ccc1N=Nc1ccc2cc(S(=O)(=O)O)cc(S(=O)(=O)O)c2c1`, the growth in [1] was 121%; in [2], 99.9%; in [3], 109%; in test [4] it was 101%; in test [5], 97.9%; in test [6], 95.2%. Moreover, the growth in test [7] is 91.5%; in [8], 87.1%; in test [9], 112%.

For `Clc1ccc2c(c1)-c1ccccc1C1=NCCN12`, the growth in test [1] is -0.581% (active); in test [2], 51.5%; in [3], 29.1%; in [4], 10.8%; in test [5], 20.1%; in [6] it was 14.1%. The growth in test [10] was 10.3%; in test [8], 28.4%; in [9], 17.1%.

In the case of `CCCCCCCCCCCCCCCCCC1=NC(C)(C)CN1C(C)(C)CO`, the growth in test [1] is -69% (active); in test [2] it was 27%; in [3], 11.6%; in test [4] it was -52.9% (active); in test [5], -35.1% (active); in test [6], -75.6% (active). Further, the growth in [7] is -65.2% (active); in [10], 78.9%; in test [8] it was -52.9% (active); in test [9], -55.2% (active).

On to `COc1ccc(C2C3CCc4ccccc4C3=NN2C(=O)c2cc(OC)c(OC)c(OC)c2)cc1O` (configuration not stated), for which the growth in test [1] is 75.4%; in [2] it was 89.6%; in test [3] it was 114%; in [4], 79.9%; in [5], 101%; in test [6], 98.1%. In addition, the growth is 101% in [7], 88.9% in [8] and 90.5% in [9].

Regarding `CC(C)(C)NC(=O)C(OC(=O)C1CCc2cc(F)ccc2O1)c1ccccc1Cl` (configuration not stated), the growth in test [1] is 102%; in [2] it was 96%; in test [3], 101%; in test [4], 72.4%; in [5] it was 99%; in [6], 99%. Further, the growth was 90.7% in [10], 92.5% in test [8] and 94.6% in test [9].

Regarding `COc1ccc2nc(NC(=O)/C(=C/c3cc(OC)c(OC)c(OC)c3)c3ccc(OC)c(OC)c3)sc2c1`, the growth in [1] is 95.6%; in test [2], 77.8%; in test [3] it was 99.9%; in test [4], 67.4%; in [5], 98.5%; in test [6], 94.9%. Also, the growth in test [7] is 75.9%; in test [10], 95.7%; in [8], 98.6%; in test [9], 83.7%.

Regarding `COc1ccc(NC(=O)/C=C/c2ccc(Cl)c(Cl)c2)cn1`, the growth in [1] is 101%; in test [2], 83.7%; in [3] it was 88.9%; in [4], 74.1%; in test [5] it was 78.3%; in test [6] it was 93.4%. The growth is 59.3% in test [7], 32.9% in test [8] and 44.4% in test [9].

With `CCN(CC)CCCCCCCNc1cc(OC)cc2c(C)ccnc12`, the growth in test [1] is 109%; in test [2], 86.7%; in test [3], 81.6%; in test [4], 38.2%; in test [5], 110%; in [6], 87.7%. Besides, the growth in [7] was 94%; in test [10] it was 63.2%; in test [8], 83.7%; in test [9], 72%.

Turning to `CCN(CC)CCC(CNc1ccnc2cc(Cl)ccc12)c1ccc(O)cc1` (configuration not stated), the growth was 119% in test [1]; 99.4% in [2]; 99.1% in test [3]; 77.4% in test [4]; 90.2% in [5]; 98.5% in test [6]. For the same compound, the growth is 37.7% in test [10], 46% in test [8] and 48.3% in [9].

As for `C=CCN(CCOC(=O)c1ccc([N+](=O)[O-])cc1)CCOC(=O)c1ccc([N+](=O)[O-])cc1`, the growth is 110% in test [1]; 96.1% in test [2]; 143% in test [3]; 69.9% in [4]; 114% in [5]; 95% in test [6]. Besides, the values for the growth in [7], in test [8] and in test [9] were 86.1%, 94.3% and 96.2%, respectively.

Regarding `COC(=O)c1cc2oc(/C=N/NC(=O)c3cc4oc(-c5cccc(C(F)(F)F)c5)cc4[nH]3)cc2n1Cc1ccccc1`, the growth in test [1] was 107%; in test [2] it was 117%; in [3], 104%; in [4] it was 91.5%; in test [5], 86.3%; in test [6] it was 106%. The growth is 85.8% in test [10], -26% (active) in [8] and 77.8% in [9].

For `C[C@@H](C[C@H](CC1CC1)c1ccccc1)c1ccc2ccccc2c1`, the growth is 109% in [1]; 101% in [2]; 103% in test [3]; 90.1% in [4]; 105% in test [5]; 106% in [6]. Besides, the growth is 100% in test [10], 96.4% in [8] and 105% in test [9].

Turning to `CCCCCCCCCCCCCCCCS(=O)(=O)Nc1cc(C(=O)NN)cc(C(=O)NN)c1`, the growth is 114% in [1]; 47.1% in [2]; 72.9% in test [3]; 65% in test [4]; 68.6% in test [5]; 77.1% in test [6]. In addition, the growth in [7] was 49%; in test [10] it was 90.4%; in test [8], 34.3%; in test [9], 21.5%.

`COc1ccc(-c2cn(-c3cccc(C(=O)/C=C/c4ccc(O)c(OC)c4)c3)c(=O)[nH]2)cc1`: the growth in [1] is 30%; in test [2], 40.8%; in test [3] it was 14.2%; in test [4], 19%; in test [5], 35.6%; in test [6] it was -47.8% (active). In addition, the values for the growth in test [7], in test [8] and in test [9] were 24.6%, 9.57% (active) and 5.6% (active), respectively.

On to `NC(=Nc1ccccc1)SCCCSC(N)=Nc1ccccc1`, for which the growth was 90.8% in test [1]; 78.8% in [2]; 89.3% in test [3]; 42.1% in test [4]; 101% in test [5]; 81.5% in test [6]. The growth was 76.4% in [7], 79.3% in [8] and 90.8% in [9].

As for `CCN(C)CCCOc1ccc(/C(=C(\C)Cc2cccc(OC)c2)c2ccc(OC(C)=O)cc2)cc1`, the growth in test [1] was 103%; in test [2], 92.5%; in test [3], 95%; in test [4], 92%; in [5], 95%; in test [6] it was 104%. In addition, the growth in test [10] is 94.3%; in [8] it was 96.6%; in test [9], 103%.

For `O=C(Nc1ccccc1Cl)Oc1ccc2ccccc2c1`, the growth in test [1] was 97.3%; in test [2], 98.9%; in test [3] it was 99.3%; in test [4], 68.7%; in test [5], 130%; in [6], 98.3%. Moreover, the growth is 97.8% in [7], 114% in [8] and 78.2% in test [9].

As for `Oc1c(-c2cc(C(F)(F)F)[nH]n2)cc(Cl)c(OCc2ccc(Cl)cc2)c1-c1ccc(Cl)c(C(F)(F)F)c1`, the growth is -40.9% (active) in test [1]; 4.67% (active) in [2]; 5.54% (active) in [3]; -27.6% (active) in test [4]; 7.21% (active) in [5]; 0.909% (active) in test [6]. Further, the growth was -15.7% (active) in test [7], -51.1% (active) in test [10], 5.04% (active) in test [8] and -14.8% (active) in test [9].

With `C=CCn1c(SCC(=O)Nc2ccc(C(=O)/C=C/c3ccc(Cl)cc3)cc2)nnc1-c1ccc(Cl)cc1`, the growth in test [1] is 100%; in test [2], 86.6%; in test [3], 78.8%; in [4], 61.7%; in [5], 90.8%; in [6], 101%. Moreover, the growth in test [10] was 83.8%; in test [8], 96.5%; in test [9], 68.4%.

Consider `Clc1cn2cc(-c3ccc(Cl)c(Cl)c3Cl)nc2s1`, for which the growth in [1] was 101%; in test [2], 110%; in [3], 101%; in [4], 79.2%; in test [5] it was 165%; in [6], 101%. Also, the growth in test [7] was 88.1%; in test [10], 110%; in test [8] it was 107%; in test [9], 85.5%.

On to `COc1cc(-c2n/c(=C\c3c(O)[nH]c4cc(Cl)ccc34)cc3c2=Nc2ccccc2-3)cc(OC)c1OC`, for which the growth in [1] was 72.9%; in test [2] it was 64.1%; in test [3], 78.4%; in test [4], 74.9%; in test [5], 63%; in test [6], 59.6%. The growth in test [7] is 69.1%; in test [10] it was 94.5%; in test [9], 70.6%.

With `COc1cc(NCCCCC(C)N)c2nccc(C)c2c1` (configuration not stated), the growth is 105% in [1]; 78.3% in test [2]; 87.1% in [3]; 38.2% in test [4]; 99.1% in test [5]; 94% in test [6]. For the same compound, the growth in [7] is 94.8%; in [10], 68.6%; in test [8] it was 99.7%; in test [9] it was 81.7%.

Consider `COc1ccc(-c2nnc(SCC(=O)Nc3ccc(C(=O)/C=C/c4ccc(Cl)cc4)cc3)n2-c2ccccc2)cc1`, for which the growth is 100% in test [1]; 102% in test [2]; 101% in test [3]; 73.8% in test [4]; 109% in test [5]; 107% in [6]. Also, the growth in test [10] was 116%; in [8] it was 86.5%; in [9] it was 81.5%.

(Values after PubChem BioAssay (NCI).)
